# Reference: PubChem BioAssay (Tox21)
# “And” between values parts separate entries of the source, which are not always exact repeats. Equal entries are not always repeated. Values without a mark were called inactive. Records with an inconclusive call do not appear. Entries that show only a call come without a potency. The source made the active and inactive calls. Unless noted, calls follow the shape of the dose curve; as a rule, active = well fitted curve in the direction sought with a large enough effect in the repeat runs; inconclusive = weak or mixed curves; inactive = no such curve, though single readings can be large; an effect the other way counts as inactive or inconclusive.
# Columns and labels:
# [1] = qHTS assay to identify small molecule agonists of H2AX (AID 1224845; active = well fitted activation curve with a large enough effect in the signal ratio in the repeat runs, not every such curve was filed as active; the % refers to the signal ratio)
# Procedure, shortened: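 Wild-type CHO-K1 cells, plated overnight, exposed 3hr at 37C to 15 concentrations (0.76% DMSO final). Lysed, then HTRF anti-pH2AX (S139) cryptate and anti-H2AX-d2 antibodies, 24 hr room temperature; 665/620 nm emission read.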
# [2] = qHTS assay to identify small molecule agonists of the hypoxia (HIF-1) signaling pathway (AID 1224846; active = well fitted activation curve with a large enough effect in the signal ratio in the repeat runs, not every such curve was filed as active; the % refers to the signal ratio)
# Procedure, shortened: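 Reporter induction in HRE-bla ME-180 cells is taken as agonism: cells sit 5 hrs after plating, receive compounds or DMSO only, incubate 17 hrs at 37C under 5% CO2, and are loaded with CCF4-AM for beta-lactamase FRET measurement.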
# [3] = qHTS assay to identify small molecule agonists of H2AX - cell viability counter screen (AID 1224847; calls by dose curve; also: nearly all actives have a fitted effect of over 30% in size; also: potency is read from the fitted curve at half-maximal effect)
# Procedure, shortened: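 For this counter screen, overnight-attached CHO-K1 cells received test compounds (15 concentrations, 0.76% DMSO final); 3 hr later at 37C, CellTiter-Glo reagent was added and luminescence recorded after 30 min at room temperature.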
# [4] = qHTS assay to identify small molecule antagonists of the estrogen related receptor (ERR) signaling pathway from Tox21 library (AID 1224848); also: nearly all actives have a fitted effect of over 50% in size; also: potency is read from the fitted curve at half-maximal effect
# Procedure, shortened: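 Quantitative high-throughput format: ERR reporter cells (2,000/well) pre-incubated 6 h, treated 18 h at 37 C with compounds in DMSO alongside positive and negative controls, then read by ONE-Glo luminescence.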
# [5] = qHTS assay to identify small molecule agonists of the estrogen related receptor (ERR) signaling pathway from Tox21 library (AID 1224849; calls by dose curve; also: nearly all actives have a fitted effect of over 15% in size); details: ERR reporter cell line, ONE-Glo luciferase, 18 h
# Procedure, shortened: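 Tox21 compounds tested for ERR agonism in an NTP reporter cell line: 18 h treatment at 37 C, then ONE-Glo luminescence.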
# [6] = qHTS RealTime-Glo MT Cell Viability Assay in HEK293 cells - 32 hour (AID 1224868); also: nearly all actives have a fitted effect of over 50% in size; also: potency is read from the fitted curve at half-maximal effect
# Procedure, shortened: (§1)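 HEK293 cells seeded with NanoLuc/prosubstrate reagent, rested 5 h at 37 C, then dosed and kept at 37 C up to 40 h. Nonlytic real-time luminescence from viable cells read at 0, 8, 16, 24, 32 and 40 h.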
# [7] = A CellTox Green Cytotoxicity Assay to monitor cytotoxicity in HEK293 cells - 0 hour (AID 1224869); also: nearly all actives have a fitted effect of over 50% in size
# Procedure, shortened: (§2)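 Tox21 screen in HEK293: membrane-impermeant cyanine dye fluoresces on binding dead-cell DNA; compound pinned 5 h post-seeding, plates held at 37 C, signal read repeatedly through 40 h.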
# [8] = qHTS RealTime-Glo MT Cell Viability Assay in HepG2 cells - 40 hour (AID 1224870); also: nearly all actives have a fitted effect of over 50% in size
# Procedure, shortened: (§3)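 HepG2 cells (600/well) mixed with RealTime-Glo MT reagent, settled 5 h at 37 C/5% CO2 before compound addition. Nonlytic NanoLuc luminescence from viable-cell prosubstrate reduction read repeatedly during 40 h treatment at 37 C.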
# [9] = A CellTox Green Cytotoxicity Assay to monitor cytotoxicity in HEK293 cells - 40 hour (AID 1224871); also: nearly all actives have a fitted effect of over 45% in size
# Procedure, shortened: as §2
# [10] = qHTS RealTime-Glo MT Cell Viability Assay in HEK293 cells - 16 hour (AID 1224872); also: nearly all actives have a fitted effect of over 50% in size; also: potency is read from the fitted curve at half-maximal effect
# Procedure, shortened: as §1
# [11] = qHTS RealTime-Glo MT Cell Viability Assay in HepG2 cells - 8 hour (AID 1224873); also: nearly all actives have a fitted effect of over 55% in size
# Procedure, shortened: as §3
# [12] = qHTS RealTime-Glo MT Cell Viability Assay in HEK293 cells - 40 hour (AID 1224874); details: RealTime-Glo luminescence; max response: active compounds read low; also: nearly all actives have a fitted effect of over 50% in size; also: potency is read from the fitted curve at half-maximal effect
# Procedure, shortened: (§4)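 HEK293 + NanoLuc + prosubstrate, 600 cells/well; 5 h, 37 C/5% CO2; compound 23 nL in DMSO by pintool; 37 C; luminescence read at 0, 8, 16, 24, 32 and 40 h time points.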
# [13] = A CellTox Green Cytotoxicity Assay to monitor cytotoxicity in HEK293 cells - 24 hour (AID 1224875); also: nearly all actives have a fitted effect of over 45% in size
# Procedure, shortened: as §2
# [14] = A CellTox Green Cytotoxicity Assay to monitor cytotoxicity in HepG2 cells - 16 hour (AID 1224876); also: nearly all actives have a fitted effect of over 45% in size
# Procedure, shortened: (§5)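 Measurements at 0, 8, 16, 24, 32 and 40 h of treatment captured CellTox Green fluorescence in HepG2 cells that had been co-plated with reagent and preincubated 5 h at 37 C/5% CO2.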
# [15] = qHTS RealTime-Glo MT Cell Viability Assay in HepG2 cells - 32 hour (AID 1224877); also: nearly all actives have a fitted effect of over 55% in size
# Procedure, shortened: (§6)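 HepG2 cells (600/well) were dispensed with RealTime-Glo reagents, incubated 5 h at 37 °C, then treated with compounds in DMSO for up to 40 h. Nonlytic NanoLuc luminescence reflecting viable cells was read at each stated time point.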
# [16] = A CellTox Green Cytotoxicity Assay to monitor cytotoxicity in HepG2 cells - 40 hour (AID 1224879); also: nearly all actives have a fitted effect of over 40% in size
# Procedure, shortened: as §5
# [17] = qHTS RealTime-Glo MT Cell Viability Assay in HEK293 cells - 0 hour (AID 1224880); also: top concentration of the series differs between compounds; nearly all actives have a fitted effect of over 45% in size
# Procedure, shortened: as §4
# [18] = A CellTox Green Cytotoxicity Assay to monitor cytotoxicity in HEK293 cells - 32 hour (AID 1224881); also: nearly all actives have a fitted effect of over 40% in size
# Procedure, shortened: as §2
# [19] = A CellTox Green Cytotoxicity Assay to monitor cytotoxicity in HepG2 cells - 24 hour (AID 1224878); also: nearly all actives have a fitted effect of over 45% in size
# Procedure, shortened: as §5
# [20] = qHTS RealTime-Glo MT Cell Viability Assay in HepG2 cells - 24 hour (AID 1224867); also: nearly all actives have a fitted effect of over 50% in size
# Procedure, shortened: as §6
smiles,measurement,setting,value
Cc1cccc(C)c1O,Potency,[1],inactive
same,outcome,[2],inactive
same,Potency,[3],inactive
same,Potency,[4],inactive
same,"activity change, positive = activation",[5]; at 92.4 µM (top of the series),7.32% and 4.77%
same,Potency,[6],inactive
same,Potency,[7],inactive
same,outcome,[8],inactive
same,Potency,[9],inactive
same,Potency,[10],inactive
same,outcome,[11],inactive
same,max response,[12],9.86% and 0.971%
same,Potency,[13],inactive
same,Potency,[14],inactive
same,outcome,[15],inactive
same,Potency,[16],inactive
same,Potency,[17],inactive
same,Potency,[18],inactive
Cc1cccc2ccccc12,Potency,[1],inactive
same,outcome,[2],inactive
same,Potency,[3],inactive
same,Potency,[4],inactive
same,"activity change, positive = activation",[5]; at 92.4 µM (top of the series),-5.59% and 0.133%
same,Potency,[6],inactive
same,Potency,[7],inactive
same,outcome,[8],inactive
same,Potency,[9],inactive
same,Potency,[10],inactive
same,outcome,[11],inactive
same,max response,[12],3.52% and 3.07%
same,Potency,[13],inactive
same,Potency,[14],inactive
same,outcome,[15],inactive
same,Potency,[19],inactive
same,Potency,[17],inactive
same,Potency,[18],inactive
CC1(C)O[C@@H]2[C@@H](CO[C@@]3(COS(N)(=O)=O)OC(C)(C)O[C@@H]23)O1,Potency,[1],inactive
same,outcome,[2],inactive
same,Potency,[3],inactive
same,Potency,[4],inactive
same,"activity change, positive = activation",[5]; at 42.5 µM (top of the series),1.2%
same,"activity change, positive = activation",[5]; at 92.4 µM (top of the series),-14.9%
same,outcome,[20],inactive
same,Potency,[6],inactive
same,Potency,[7],inactive
same,outcome,[8],inactive
same,Potency,[9],inactive
same,Potency,[10],inactive
same,outcome,[11],inactive
same,max response,[12],-1.97%
same,Potency,[13],inactive
same,Potency,[14],inactive
same,outcome,[15],inactive
same,Potency,[16],inactive
same,Potency,[17],inactive
same,Potency,[18],inactive
C[C@]12CC[C@@H]3c4ccc(O)cc4C[C@@H](CCCCCCCCCS(=O)CCCC(F)(F)C(F)(F)F)[C@H]3[C@@H]1CC[C@@H]2O (stereo not given in full),Potency,[1],inactive
same,outcome,[2],inactive
same,Potency,[3],inactive
same,Potency,[4],6.85 µM (active) and 5.7 µM (active) and 5.96 µM (active)
same,"activity change, positive = activation",[5]; at 42.5 µM (top of the series),-35% and -33.1%
same,"activity change, positive = activation",[5]; at 92.4 µM (top of the series),-37.7%
same,outcome,[20],inactive
same,Potency,[6],43.6 µM (active)
same,Potency,[7],inactive
same,outcome,[8],inactive
same,Potency,[9],inactive
same,Potency,[10],43.6 µM (active)
same,Potency,[12],43.6 µM (active)
same,Potency,[13],inactive
same,outcome,[15],inactive
same,Potency,[19],inactive
same,Potency,[17],inactive
same,Potency,[18],inactive
Cc1ccc(O)c(-n2nc3ccccc3n2)c1,Potency,[1],inactive
same,outcome,[2],inactive
same,Potency,[3],100 µM (active) and 89.8 µM (active)
same,Potency,[4],inactive
same,"activity change, positive = activation",[5]; at 42.5 µM (top of the series),147% (active)
same,"activity change, positive = activation",[5]; at 92.4 µM (top of the series),109% (active) and 139% (active)
same,outcome,[20],inactive
same,Potency,[6],inactive
same,Potency,[7],inactive
same,outcome,[8],inactive
same,Potency,[10],inactive
same,outcome,[11],inactive
same,max response,[12],-4.85% and -18.6% and -8.22%
same,Potency,[13],inactive
same,Potency,[14],inactive
same,outcome,[15],inactive
same,Potency,[19],inactive
same,Potency,[17],inactive
same,Potency,[18],inactive
CN(C)C=O,Potency,[1],inactive
same,outcome,[2],inactive
same,Potency,[3],inactive
same,Potency,[4],inactive
same,"activity change, positive = activation",[5]; at 92.4 µM (top of the series),7.34% and 6.88%
same,outcome,[20],inactive
same,Potency,[6],inactive
same,Potency,[7],inactive
same,outcome,[8],inactive
same,Potency,[9],inactive
same,Potency,[10],inactive
same,outcome,[11],inactive
same,max response,[12],2.24% and 2.36%
same,Potency,[13],inactive
same,Potency,[14],inactive
same,outcome,[15],inactive
same,Potency,[17],inactive
same,Potency,[18],inactive
C=C(C)OC(C)=O,Potency,[1],inactive
same,outcome,[2],inactive
same,Potency,[3],inactive
same,Potency,[4],inactive
same,"activity change, positive = activation",[5]; at 92.4 µM (top of the series),4.28% and 3.36%
same,outcome,[20],inactive
same,Potency,[6],inactive
same,Potency,[7],inactive
same,outcome,[8],inactive
same,Potency,[10],inactive
same,outcome,[11],inactive
same,max response,[12],5.33% and 0.384%
same,Potency,[13],inactive
same,Potency,[14],inactive
same,outcome,[15],inactive
same,Potency,[17],inactive
same,Potency,[18],inactive
COC(=O)C1CCC(C(=O)OC)CC1 (stereo not given),Potency,[1],inactive
same,outcome,[2],inactive
same,Potency,[3],inactive
same,Potency,[4],inactive
same,"activity change, positive = activation",[5]; at 92.4 µM (top of the series),0.483% and 7.26% and 4.66%
same,Potency,[6],inactive
same,Potency,[7],inactive
same,outcome,[8],inactive
same,Potency,[10],inactive
same,outcome,[11],inactive
same,max response,[12],7.05% and -2.3% and 3.36%
same,Potency,[13],inactive
same,outcome,[15],inactive
same,Potency,[16],inactive
same,Potency,[17],inactive
same,Potency,[18],inactive
CCCCCCCCOc1ccc(C(=O)c2ccccc2)c(O)c1,Potency,[1],inactive
same,outcome,[2],inactive
same,Potency,[3],inactive
same,Potency,[4],inactive
same,"activity change, positive = activation",[5]; at 42.5 µM (top of the series),-7.25%
same,"activity change, positive = activation",[5]; at 92.4 µM (top of the series),6.94% and -4.94%
same,outcome,[20],inactive
same,Potency,[6],inactive
same,Potency,[7],inactive
same,outcome,[8],inactive
same,Potency,[9],inactive
same,Potency,[10],inactive
same,outcome,[11],inactive
same,max response,[12],-20.9% and 7.71% and 4.9%
same,Potency,[13],inactive
same,Potency,[14],inactive
same,outcome,[15],inactive
same,Potency,[19],inactive
same,Potency,[17],inactive
same,Potency,[18],inactive
COCC(C)N (stereo not given),Potency,[1],inactive
same,outcome,[2],inactive
same,Potency,[3],inactive
same,outcome,[20],inactive
same,Potency,[6],inactive
same,Potency,[7],inactive
same,outcome,[8],inactive
same,Potency,[9],inactive
same,Potency,[10],inactive
same,outcome,[11],inactive
same,max response,[12],4.72% and 4.68%
same,Potency,[13],inactive
same,outcome,[15],inactive
same,Potency,[19],inactive
same,Potency,[16],inactive
same,Potency,[17],inactive
same,Potency,[18],inactive
OCCCc1ccccc1,Potency,[1],inactive
same,outcome,[2],inactive
same,Potency,[3],inactive
same,Potency,[4],inactive
same,"activity change, positive = activation",[5]; at 42.5 µM (top of the series),-1.08%
same,"activity change, positive = activation",[5]; at 92.4 µM (top of the series),4.65%
same,outcome,[20],inactive
same,Potency,[6],inactive
same,Potency,[7],inactive
same,outcome,[8],inactive
same,Potency,[9],inactive
same,Potency,[10],inactive
same,outcome,[11],inactive
same,max response,[12],12.9% and 2.88%
same,Potency,[13],inactive
same,outcome,[15],inactive
same,Potency,[16],inactive
same,Potency,[17],inactive
same,Potency,[18],inactive
